# A selection: hits, their analogues and other compounds. The true share with any hit is near 2.3%.
# A549 tox = Nrf2 qHTS screen for inhibitors: counterscreen for cytotoxicity; Potency, µM (titrated, usually from 46 µM), for inactives: at the highest dose activity change, negative = cytotoxicity, actives largely listed as inhibitors; A549 ARE-Fluc cells, CellTiter-Fluor viability, 18-24 h; AID 504648, 2011; actives 0.16% (n = 390,000); note: potency is the fitted concentration of half-maximal effect; % is set by controls: 0 for no effect and ±100 for the full control effect
#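 A549 ARE_Fluc cells in 5% FBS OPTI-MEM were exposed to compounds in concentration-response for 18-24 h at 37 deg C. Viability was read by CellTiter-Fluor fluorescence (Ex 405/Em 525) after 30 min, before the luciferase read.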
# Nrf2 ARE act = qHTS of Nrf2 Activators. AREc32 ARE-luciferase reporter (MCF7-derived line), luminescence, 24 h. Potency, µM (top dose mostly 46.1 µM), without a hit: at the top dose activation, hits mostly activators. actives 0.31% (n = 410,000); note: potency is the fitted concentration of half-maximal effect; % of control where 0% means no effect; nearly all actives have a fitted effect of over 65% in size
#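 Luciferase luminescence (Steady-Glo, 30 min at room temperature) served as the read-out of ARE activation in AREc32 cells treated with compounds for 24 hr at 37 deg C.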
# Mito fusion act = qHTS Assay for Small Molecule Inhibitors of Mitochondrial Division or Activators of Mitochondrial Fusion; S. cerevisiae fusion-defective mutant growth rescue, CellTiterGlo 48 h; Potency, µM (titrated, usually from 46.1 µM), for inactives: at the top dose growth rescue (activation), hits mostly activators; actives 0.23% (n = 320,000); note: potency is the fitted concentration of half-maximal effect; % of control where 0% means no effect; nearly all actives have a fitted effect of over 45% in size
#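 Read-out: ATP-based luminescence (CellTiterGlo, 10 min ambient) reporting growth of fusion-defective ts yeast after 48 hours at 37C on glycerol/ethanol YPEG medium in the presence of compound.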
# miR-21 reporter = qHTS Assay for Modulators of miRNAs and/orActivators of miR-21; HeLa miR-21 FLuc reporter, luciferase, 48 h; Potency, µM (series often up to 38.3 µM), for inactives: top-dose activity change, positive = activation, actives largely listed as activators; 340,000 tested, under 10 active; AID 2288, 2010;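 note: % of control where 0% means no effect; miR-21 action dims this reporter so a rising signal means less miR-21 action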
#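 Luminescence from a firefly luciferase reporter carrying a miR-21 binding site downstream, stably expressed under a CMV promoter in HeLa cells that make miR-21 endogenously, reports miRNA modulation after 48 h compound exposure up to approximately 40uM final.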
# GRP78 ERSR act = qHTS for Inducers of the Endoplasmic Reticulum Stress Response (ERSR) in Human Glioma: qHTS | U87-MG GRP78 promoter luciferase reporter, 16 h | Potency, µM, inactives show at the top dose activation, actives largely listed as activators | actives 0.02% (n = 420,000) | AID 602332, 2012; note: potency is the fitted concentration of half-maximal effect; series mostly up to about 76 µM; % of control where 0% means no effect; nearly all actives have a fitted effect of over 35% in size
#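 ERSR induction read as luciferase luminescence (Bright-Glo, 10 min at room temperature) in stably transfected human U87-MG glioma cells exposed to compounds for 16 h, using GRP78 as sensor.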
# Nrf2 block = Nrf2 qHTS screen for inhibitors. A549 ARE-Fluc reporter, luciferase luminescence, 18-24 h. Potency, µM (titrated, usually from 46 µM), for the others: at the top dose activity change, negative = inhibition, usual class: inhibitors. actives 2.1% (n = 360,000). AID 504444, 2011; note: potency is the fitted concentration of half-maximal effect; % is set by controls: 0 for no effect and ±100 for the full control effect; nearly all actives have a fitted effect of over 60% in size
#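 Nrf2 function is reported as luminescence of an ARE-controlled luciferase in A549 cells. Compounds were tested at several concentrations, and a CellTiter-Fluor read on the same wells flagged cytotoxicity.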
# * = called active by the depositor; ? = inconclusive; . = no result given. Calls come from the whole dose curve; as a rule, active = well fitted curve in the direction sought with a large enough effect; inconclusive = small, poorly fitted or top-dose-only effect, or another doubt; inactive = no such curve, though single readings can be large; an effect the other way counts as inactive or inconclusive.
SMILES,A549 tox,Nrf2 ARE act,Mito fusion act,miR-21 reporter,GRP78 ERSR act,Nrf2 block
Cc1ccc(N(C(=O)Cc2c[nH]c3ccccc23)C(C(=O)NC2CCCCC2)c2ccco2)cc1 (configuration not stated),?,0%,5%,?,-1%,18µM*
COc1ccc(NC(=O)c2sc3nc(N4CCCC4)c4c(c3c2N)CC(C)(C)OC4)cc1,1%,0%,13µM*,-12%,-4%,?
COc1ccc(CCNC(=O)c2cc3c(=O)n(C)c4ccccc4c3n2C)cc1OC,-4%,-1%,-2%,6%,-1%,?
Cc1cc(C)c(C(=O)CSc2nc(C)cc(C)c2C(N)=O)c(C)c1,-3%,0%,7%,-14%,3%,1%
CC(C)OC(=O)C1CC=CCC1C(=O)Nc1ccc(Cl)cc1 (configuration not stated),2%,-1%,3%,-3%,-4%,.
Cc1ccc(NC(=O)c2cc(=O)c3ccccc3o2)cc1S(=O)(=O)N1CCCCC1,-20%,0%,2%,?,-5%,16µM*
O=[N+]([O-])c1cc(-c2nnc(Nc3ccc(O)cc3)c3ccccc23)ccc1N1CCOCC1,-21%,4%,0%,?,-4%,?
COc1cccc(N2CCN(CC(=O)NC3=Nc4ccccc4N=C(C)C3c3ccccc3)CC2)c1 (configuration not stated),1%,1%,12%,7%,-2%,?
Cc1cccc(N2CCN(C(=O)Cn3nc(Cc4cccnc4)c4ccccc4c3=O)CC2)c1C,-9%,-1%,.,?,-3%,16µM*
Cc1nc(-c2cccc(NC(=O)c3ccc(-n4nccc4C)cc3)c2)cs1,-10%,-1%,?,.,-4%,16µM*
COc1cccc(C2C(C(=O)Nc3nc4ccccc4s3)=C(C)NC3=C2C(=O)CC(C)(C)C3)c1OC (configuration not stated),-15%,-1%,6%,-7%,-1%,16µM*
CCCCN(CC)CCNC(=O)C1CCN(c2nnc(C)c3c(C)n(-c4ccc(C)cc4)nc23)CC1,23µM*,4%,.,-3%,-1%,?
COc1c(NC(C)=O)c2c(c([N+](=O)[O-])c1OC)C(=O)OC2,4%,0%,.,.,-4%,2%
Cc1cc(C)cc(C(=O)NCC(=O)N2CCN(c3cccc(Cl)c3)CC2)c1,-20%,0%,4%,22%,-3%,21µM*
COc1ccc2c(c1)c(CC(=O)Nc1ccc(C(C)=O)cc1)c(C)n2C(=O)c1ccc(Cl)cc1,?,6%,-20%,0%,5%,23µM*
COC(=O)c1[nH]c2ccccc2c1NC(=O)CN1CCN(c2cccc(OC)c2)C(C)C1 (configuration not stated),-24%,2%,17%,6%,-9%,26µM*
CC1(C)Cc2c(cnn2-c2ccc(F)cc2)C(NC(=O)c2ccco2)C1 (configuration not stated),-5%,-1%,-1%,-6%,-5%,-2%
O=C(c1ccco1)N1CCN(c2ncnc3c2[nH]c2ccccc23)CC1,.,.,6%,21%,.,.
CCOc1ccc(N(CC(=O)NC2CCCCC2)C(=O)CCC(=O)Nc2nc(C)cs2)cc1,-7%,0%,-1%,-1%,-6%,-2%
CN(C(=O)Cc1c[nH]c2ccccc12)C(C(=O)Nc1ccc2c(c1)OCO2)c1ccccc1 (configuration not stated),?,4%,1%,0%,0%,23µM*
Cc1[nH]c2ccccc2c1/C=C/c1c(C)[nH]c2ccccc12,.,.,.,.,-4%,.
NNc1nc(-c2ccccc2)cc(-c2ccccc2O)n1,12%,0%,-1%,18%,-1%,?
COc1ccccc1CN(C)C(=O)c1cccc(S(=O)(=O)N2CCCC2)c1,4%,-1%,-5%,.,-6%,-3%
O=C(COc1ccccc1F)Nc1ccc2nc(SCC(=O)N3CCOCC3)sc2c1,-13%,2%,.,?,-5%,18µM*
CC(=NNC(=O)c1ccncc1)c1ccccc1O,-14%,-1%,.,.,1%,?
Cc1nc(SCC(=O)Nc2ccc(S(=O)(=O)N3CCOCC3)cc2)c2c(C)c(C)sc2n1,?,0%,.,.,-5%,12µM*

# Source: PubChem BioAssay (National Center for Advancing Translational Sciences (NCATS))
